From PubChem
Most compounds without a hit are left out; they make up all but 4.3% or so of the library.
BoNT A protease = blocks Botulinum neurotoxin A light chain protease | inhibition, % at 10 µM | 360,000 compounds, 0.17% hits | AID 588499 | multiplex microsphere protease substrate cleavage, flow cytometry
MazEF act = activators of E. coli MazEF toxin-antitoxin RNase | P0AE70 | FAM/BHQ RNA-DNA oligo cleavage fluorescence, 5 h | activation, % at 20 µM | 350,000 compounds, 0.32% hits; in the data active = activation above about 50%
Target sequence (P0AE70 whole entry, looked up): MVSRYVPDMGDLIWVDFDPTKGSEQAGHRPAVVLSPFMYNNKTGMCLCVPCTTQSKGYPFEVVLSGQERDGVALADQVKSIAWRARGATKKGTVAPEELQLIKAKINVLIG
Anthrax LF prot = blocks Bacillus anthracis lethal factor protease; AID 588501; P15917; multiplex microsphere protease cleavage assay, LF; 360,000 compounds, 0.12% hits; inhibition, % at 10 µM
BoNT-F LC inh = blocks Botulinum neurotoxin F light chain protease; 360,000 compounds, 0.22% hits; Multiplex microsphere protease cleavage assay, flow cytometry; AID 588497; inhibition, % at 10 µM; in the data active = inhibition above about 35%, passing the limit was not always enough; inconclusive = no clear call, values can overlap the other calls
Autofluor counter = flagged as autofluorescent in microsphere protease counterscreen; fluorescence intensity (no concentration beside the values); AID 624483; 360,000 compounds, 3.1% hits; compound autofluorescence counterscreen, microsphere flow cytometry; active compounds read high; in the data active = fluorescence intensity above about 16000; inconclusive = no clear call, values can overlap the other calls
PfHsp40 yeast = rescue of PfHsp40-mediated yeast toxicity; 340,000 compounds, 0.68% hits; S. cerevisiae expressing PfHsp40, growth rescue, ATP luminescence; growth rescue, % at 12.5 µM; AID 504582; in the data active = growth rescue above about 28%, passing the limit was not always enough; inconclusive = no clear call, values can overlap the other calls;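 note: yeast W303a lacking pdr1 and pdr3 grown in galactose medium; growth measured after three days at 30 °C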
Numbers stand for hits; - = inactive; ? = inconclusive; . = no result given. Cut-off read from the data, not from the text of the source, unless noted: active = inhibition above about 30%; inconclusive = no clear call, values can overlap the other calls; inactive = below that.

SMILES	BoNT A protease	MazEF act	Anthrax LF prot	BoNT-F LC inh	Autofluor counter	PfHsp40 yeast
O=C(OCCN1CCCCC1)c1ccc(O)cc1	-	-	-	-	21154	-
O=C(c1ccc(CNS(=O)(=O)c2ccccc2)cc1)N1CCN(c2ccccn2)CC1	-	-	-	-	-	-
Cc1cccc(C(=O)NCCc2nnc(SCC(=O)Nc3nc(C)cs3)n2C)c1	?	-	-	-	16360	-
CC1(C)CC(=O)C2=C(C1)N(Cc1ccccc1)C(=O)C2(O)C(F)(F)F (stereo unspecified)	-	-	-	-	-	-
CCN(CC)c1ccc(C(=O)c2ccccc2C(=O)O)c(O)c1	?	-	-	-	23518	-
COc1cc2c(cc1OC)C(COc1cc(C)cc(C)c1)N(C(C)=O)CC2 (stereo unspecified)	-	-	-	-	-	-
COc1ccc(NC(=O)Nc2ccc3c(c2)CCC3)c(OC)c1	-	57	-	-	-	-
Cc1onc(-c2ccccc2Cl)c1C(=O)Nc1cccnc1	-	-	-	-	20230	-
Cc1[nH]n(-c2ccccc2)c(=O)c1C=Nc1cccc(F)c1	-	-	-	-	-	-
O=C(NC1CCC(O)CC1)c1ccc(-c2ccc([N+](=O)[O-])cc2)o1 (stereo unspecified)	-	-	-	-	-	-
CC(C)OCCCNC(=O)c1ccc(NC(=O)C2=CSCCO2)cc1	-	-	-	-	-	-
CCCS(=O)(=O)NC(=O)C1(C)CCCN(C(=O)CCc2cccs2)C1 (stereo unspecified)	-	.	-	-	-	.
O=C(NC1CC1)c1cccc(Oc2ccccc2)c1	-	-	-	-	-	77
CCC(=O)Nc1nc2ccccc2n1CCN1CCOCC1	-	-	-	-	-	-
Oc1ccc(CN2CCN(Cc3ccccc3)CC2)c2cccnc12	-	-	-	-	-	-
Cc1ccc(CN2CCN(C(=O)c3ccco3)CC2)cc1	-	-	-	-	-	-
O=C(CCC(=O)Nc1ccc(F)cc1)N/N=C/c1cccnc1	-	-	-	-	-	-
Cc1cccc(NC(=O)CN2C(=O)COc3ccc(Cl)cc32)c1	-	-	-	-	-	-
C=CCNC(=S)NN=C1CCCCCCC1	-	-	-	-	-	-
O=S(=O)(c1c(F)cccc1F)N(CCc1ccc(F)cc1)C[C@@H](O)COCc1ccccc1	-	-	-	-	-	114
CCC(=O)Nc1cc(C(=O)OCC(=O)c2ccccc2Cl)ccc1C	-	-	-	-	20188	-
COC(=O)c1ccc(CSc2nc3scc(-c4cccs4)c3c(=O)[nH]2)o1	?	-	-	-	20323	-
CC1CC(=O)c2ccccc2C1C (stereo unspecified)	-	-	-	-	-	-
COc1ccc(/C=C2/CCCC(C(=O)C(F)(F)F)=C2O)cc1OC	-	211	-	?	-	-
O=C(CSc1ncn[nH]1)Nc1c(F)cc(F)cc1Br	?	-	-	-	23998	-
SMILES	BoNT A protease	MazEF act	Anthrax LF prot	BoNT-F LC inh	Autofluor counter	PfHsp40 yeast
O=C(NCCCNCc1ccccc1)c1ccncc1	-	-	-	-	-	-
O=C(Cn1nc(Br)nc1Br)c1ccccc1	-	-	-	-	-	-
Cc1cc(C)c(NC(=O)CN2C(=O)NC3(CCCc4ccccc43)C2=O)c(Cl)c1 (stereo unspecified)	-	-	-	-	?	-
c1ccc(Nc2c3c(nc4ncnn24)CCC3)cc1	-	-	-	-	-	-
CCN(CC)C(=O)C1CCCN(C/C=C/c2ccccc2)C1 (stereo unspecified)	-	-	-	-	25287	-
Cc1c(C(=O)N(C)C)sc2nc(-c3ccccn3)[nH]c(=O)c12	-	-	-	-	-	-
CCc1ccccc1NC(=O)c1ccc2c(O)c(S(=O)(=O)c3ccc(OC)cc3)c(=O)[nH]c2c1	-	-	-	-	-	-
O=C(NCCc1ccc(C(F)(F)F)cc1)c1ccc(Cl)nc1	-	-	-	-	-	-
Cc1cc(SCC(=O)c2cccs2)n2nc(C)c(-c3ccc(Cl)cc3)c2n1	-	-	-	-	-	-
Clc1ccc2oc(-c3cccnc3NCc3ccccc3)nc2c1	-	-	-	-	19024	-
Cc1cc(C)cc(NC(=O)CSc2nc3[nH]c(=O)cc(O)c3s2)c1	-	-	-	-	-	38
CCOc1ccc2nc(N3CCOCC3)nc(C)c2c1	-	-	-	-	-	-
C/C(CC(=O)Nc1ccc([N+](=O)[O-])cc1)=N/NC(=O)C1CC12CCC2 (stereo unspecified)	-	-	-	-	-	-
Cc1ccc2c(ccc(=S)n2C)c1	-	-	-	-	-	-
COc1cc(OC)cc(N(C(=O)CNC(=O)c2cccs2)C(C(=O)NCC2CCCO2)c2ccccc2)c1 (stereo unspecified)	-	-	-	-	-	-
CN1CCN(c2ccc(-c3cc(NC=O)c4ncc(-c5ccccc5)n4c3)cc2)CC1	-	.	-	-	-	.
Cc1ccc(S(=O)(=O)NNc2ccccc2)cc1	?	-	-	-	16260	-
CCOC(=O)c1cc(NC(=O)C2C3CCC(O3)C2C(=O)O)cc(C(=O)OCC)c1 (stereo unspecified)	-	-	-	-	23079	-
O=C(COC(=O)CN1C(=O)NC2(CCCC2)C1=O)Nc1c(Cl)cccc1C(F)(F)F	.	-	.	.	.	-
O=C(CSCc1c(F)cccc1F)Nc1ccccc1	-	-	-	-	-	-
NC(=O)C1(N2CCCCC2)CCN(CC(=O)Nc2cc(Cl)ccc2Cl)CC1	-	-	-	-	24349	-
O=C(CC(C(=O)N1CCc2ccccc21)n1ccnc1)NCC1CCCO1 (stereo unspecified)	-	-	-	-	22602	-
Cc1cccc(-n2nnnc2SCn2nnc3ccccc3c2=O)c1	-	-	-	-	20246	-
CCOc1ccc(N(CC(=O)NN=C2CCN(C)CC2)S(=O)(=O)c2ccc(Br)cc2)cc1	-	-	-	-	-	-
CN(c1ccc(C(=O)NCc2ccc3c(c2)OCO3)cc1)S(C)(=O)=O	-	-	-	-	22044	-
Cc1ccc(/C=N/NC(=O)c2nnn(-c3nonc3N)c2C(C)C)s1	-	-	-	-	-	-
COc1ccc(C(=O)Nn2cnnc2)cc1OC	-	-	-	-	-	-
Cc1ccc(C(=O)C(OC(=O)CNC(=O)c2ccc(Cl)cc2)c2ccccc2)cc1 (stereo unspecified)	?	-	-	-	21549	-
CCc1nnc(SCC(=O)NCCC2=CCCCC2)nc1CC	-	-	-	-	-	-
COc1cccc(NC(=O)CSc2nc3ccccc3c(=O)n2CCCC(=O)N2CCCC2)c1	?	-	-	-	23337	-
